# Measurements reported in the supplement of paper PMC10849652.
# Of roughly 8,800 targets only a part is listed; those with a hit were picked by preference. About 0.5% of all pairs of compound and target were hits.
# Compound: C1=CC=C(C=C1)[C@H](COC2=CC3=C(C=C2)NC(=O)N3)NC(=O)C4=CC=CN(C4=O)CC5=CC(=C(C=C5)F)F
# Assay: log2 fold change, soluble protein after heating vs DMSO (PISA); higher = thermal stabilisation; K562 lysate, 10 uM; active = over 0.2 and 3.5 SD of the protein, either way, in both replicates (recomputed)
# In short: (§1)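 Dounce homogenisation of K562 pellets in PBS pH 7.4 with 1 mM MgCl2 produced a crude extract, used at 1 mg/mL protein. Exposure to 10 μM compound lasted 30 min, and aliquots were then heated for 3 min across 48°C-58°C, pooled and brought to 0.5% NP-40 at 4°C. The supernatant after 21,000xg for 90 min was quantified by TMTpro 16plex LC-MS/MS with channel sums equalised. Duplicate values are given as log-two fold change in thermal stability relative to solvent controls.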
# UniProt Q96DM3, sequence (Q96DM3 whole entry, looked up): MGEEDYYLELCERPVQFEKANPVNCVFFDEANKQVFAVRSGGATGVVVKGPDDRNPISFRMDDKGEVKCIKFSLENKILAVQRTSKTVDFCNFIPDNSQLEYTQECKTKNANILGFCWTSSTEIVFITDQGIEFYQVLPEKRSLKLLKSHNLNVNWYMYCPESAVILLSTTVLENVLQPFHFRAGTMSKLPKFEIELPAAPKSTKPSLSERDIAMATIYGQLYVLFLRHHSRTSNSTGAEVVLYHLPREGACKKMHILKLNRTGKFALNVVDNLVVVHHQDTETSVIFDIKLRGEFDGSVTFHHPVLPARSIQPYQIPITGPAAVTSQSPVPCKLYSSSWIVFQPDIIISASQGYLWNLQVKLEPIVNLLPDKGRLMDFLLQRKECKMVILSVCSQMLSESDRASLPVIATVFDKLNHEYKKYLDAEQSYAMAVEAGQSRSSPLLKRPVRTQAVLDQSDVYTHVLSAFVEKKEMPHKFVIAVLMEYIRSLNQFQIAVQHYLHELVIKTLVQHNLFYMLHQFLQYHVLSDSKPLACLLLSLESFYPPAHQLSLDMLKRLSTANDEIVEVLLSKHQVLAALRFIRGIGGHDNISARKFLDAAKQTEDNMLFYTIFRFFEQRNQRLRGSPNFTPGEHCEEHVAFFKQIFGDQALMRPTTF
# UniProt Q15418, sequence (Q15418 whole entry, looked up): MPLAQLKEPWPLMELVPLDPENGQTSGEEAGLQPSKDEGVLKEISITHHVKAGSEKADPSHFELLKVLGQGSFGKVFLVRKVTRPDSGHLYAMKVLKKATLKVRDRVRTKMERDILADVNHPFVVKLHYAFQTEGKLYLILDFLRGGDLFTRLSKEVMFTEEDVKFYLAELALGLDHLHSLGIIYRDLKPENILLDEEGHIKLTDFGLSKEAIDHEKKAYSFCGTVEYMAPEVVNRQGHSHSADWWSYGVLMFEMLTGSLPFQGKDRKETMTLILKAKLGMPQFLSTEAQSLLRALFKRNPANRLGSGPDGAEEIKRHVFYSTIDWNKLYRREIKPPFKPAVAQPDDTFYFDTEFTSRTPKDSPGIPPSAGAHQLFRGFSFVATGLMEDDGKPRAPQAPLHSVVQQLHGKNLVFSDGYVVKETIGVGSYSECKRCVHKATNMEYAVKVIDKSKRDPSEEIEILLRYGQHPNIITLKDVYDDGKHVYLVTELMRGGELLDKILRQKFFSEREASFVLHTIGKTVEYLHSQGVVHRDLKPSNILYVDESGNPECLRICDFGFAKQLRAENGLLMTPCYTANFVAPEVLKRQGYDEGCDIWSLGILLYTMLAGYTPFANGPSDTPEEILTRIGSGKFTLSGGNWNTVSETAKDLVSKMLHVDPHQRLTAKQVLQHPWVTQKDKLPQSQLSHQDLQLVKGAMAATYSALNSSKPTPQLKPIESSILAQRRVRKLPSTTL
# UniProt Q86U06, sequence (Q86U06 whole entry, looked up): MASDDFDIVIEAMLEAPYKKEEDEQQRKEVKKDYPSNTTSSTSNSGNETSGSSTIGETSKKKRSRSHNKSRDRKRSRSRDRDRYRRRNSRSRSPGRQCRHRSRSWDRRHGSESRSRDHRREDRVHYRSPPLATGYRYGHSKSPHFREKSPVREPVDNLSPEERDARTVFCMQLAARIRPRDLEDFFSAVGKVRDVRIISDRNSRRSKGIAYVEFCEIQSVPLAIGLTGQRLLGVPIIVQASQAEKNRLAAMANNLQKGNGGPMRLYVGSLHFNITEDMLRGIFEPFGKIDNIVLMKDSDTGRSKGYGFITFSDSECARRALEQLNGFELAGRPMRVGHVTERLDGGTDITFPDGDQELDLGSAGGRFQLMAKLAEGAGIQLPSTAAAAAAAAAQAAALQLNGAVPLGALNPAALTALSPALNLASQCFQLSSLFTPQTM
# UniProt Q9H0U4, sequence (Q9H0U4 whole entry, looked up): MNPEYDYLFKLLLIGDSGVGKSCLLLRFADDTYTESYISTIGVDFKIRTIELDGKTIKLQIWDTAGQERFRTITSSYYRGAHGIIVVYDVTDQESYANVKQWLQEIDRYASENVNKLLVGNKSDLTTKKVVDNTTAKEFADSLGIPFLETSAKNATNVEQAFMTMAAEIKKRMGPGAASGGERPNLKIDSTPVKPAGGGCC
# UniProt Q9H0R6, sequence (Q9H0R6 whole entry, looked up): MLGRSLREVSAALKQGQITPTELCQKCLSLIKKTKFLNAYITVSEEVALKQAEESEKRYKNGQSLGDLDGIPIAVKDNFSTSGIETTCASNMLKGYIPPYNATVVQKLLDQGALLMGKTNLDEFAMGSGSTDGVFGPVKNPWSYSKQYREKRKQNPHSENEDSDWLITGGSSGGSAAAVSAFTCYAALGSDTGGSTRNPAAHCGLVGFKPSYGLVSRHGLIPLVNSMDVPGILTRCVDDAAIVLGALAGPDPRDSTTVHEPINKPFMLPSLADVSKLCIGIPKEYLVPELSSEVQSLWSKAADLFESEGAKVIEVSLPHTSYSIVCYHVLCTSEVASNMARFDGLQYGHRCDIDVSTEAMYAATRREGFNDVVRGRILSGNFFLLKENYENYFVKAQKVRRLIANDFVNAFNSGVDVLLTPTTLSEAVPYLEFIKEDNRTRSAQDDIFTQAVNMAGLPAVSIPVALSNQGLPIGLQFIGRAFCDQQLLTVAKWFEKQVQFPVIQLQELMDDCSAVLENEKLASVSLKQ
# UniProt P28702, sequence (P28702 whole entry, looked up): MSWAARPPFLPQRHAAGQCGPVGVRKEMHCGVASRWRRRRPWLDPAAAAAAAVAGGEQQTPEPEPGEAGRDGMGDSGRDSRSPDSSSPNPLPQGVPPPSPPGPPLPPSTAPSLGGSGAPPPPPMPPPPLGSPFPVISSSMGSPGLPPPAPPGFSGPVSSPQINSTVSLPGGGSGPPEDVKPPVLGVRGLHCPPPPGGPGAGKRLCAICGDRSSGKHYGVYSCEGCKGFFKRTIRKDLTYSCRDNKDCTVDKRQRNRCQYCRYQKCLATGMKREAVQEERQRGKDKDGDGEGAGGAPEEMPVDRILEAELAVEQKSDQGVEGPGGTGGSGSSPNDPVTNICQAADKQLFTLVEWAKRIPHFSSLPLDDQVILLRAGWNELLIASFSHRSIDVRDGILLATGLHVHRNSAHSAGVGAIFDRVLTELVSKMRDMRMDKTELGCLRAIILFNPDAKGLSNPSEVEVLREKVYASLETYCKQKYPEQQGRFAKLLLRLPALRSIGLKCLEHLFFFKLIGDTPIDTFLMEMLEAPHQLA
# UniProt Q7Z6M1, sequence (Q7Z6M1 whole entry, looked up): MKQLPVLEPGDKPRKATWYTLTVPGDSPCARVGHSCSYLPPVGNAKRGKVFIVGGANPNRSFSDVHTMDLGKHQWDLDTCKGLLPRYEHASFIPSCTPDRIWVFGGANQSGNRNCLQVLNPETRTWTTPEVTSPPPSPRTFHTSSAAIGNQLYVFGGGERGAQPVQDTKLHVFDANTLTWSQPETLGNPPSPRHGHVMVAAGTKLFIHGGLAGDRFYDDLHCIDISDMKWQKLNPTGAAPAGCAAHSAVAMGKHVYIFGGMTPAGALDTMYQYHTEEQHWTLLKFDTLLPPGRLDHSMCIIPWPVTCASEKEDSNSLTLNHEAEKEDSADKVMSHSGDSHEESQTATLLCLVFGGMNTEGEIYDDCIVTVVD
# UniProt Q9BRS2, sequence (Q9BRS2 whole entry, looked up): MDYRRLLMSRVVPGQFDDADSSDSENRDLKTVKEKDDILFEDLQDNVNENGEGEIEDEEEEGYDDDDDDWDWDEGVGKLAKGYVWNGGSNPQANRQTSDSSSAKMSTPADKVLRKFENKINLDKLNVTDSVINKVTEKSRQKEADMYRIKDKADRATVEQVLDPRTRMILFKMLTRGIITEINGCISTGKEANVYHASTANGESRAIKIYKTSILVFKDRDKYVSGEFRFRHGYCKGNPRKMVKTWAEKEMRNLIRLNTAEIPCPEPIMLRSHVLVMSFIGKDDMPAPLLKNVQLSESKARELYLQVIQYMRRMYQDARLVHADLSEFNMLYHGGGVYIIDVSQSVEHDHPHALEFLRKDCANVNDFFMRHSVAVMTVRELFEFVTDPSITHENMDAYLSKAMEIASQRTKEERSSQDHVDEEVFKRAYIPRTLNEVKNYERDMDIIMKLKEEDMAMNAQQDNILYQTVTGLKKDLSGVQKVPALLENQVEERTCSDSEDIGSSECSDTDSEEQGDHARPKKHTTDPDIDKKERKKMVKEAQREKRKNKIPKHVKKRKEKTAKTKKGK
# UniProt Q96HR9, sequence (Q96HR9 whole entry, looked up): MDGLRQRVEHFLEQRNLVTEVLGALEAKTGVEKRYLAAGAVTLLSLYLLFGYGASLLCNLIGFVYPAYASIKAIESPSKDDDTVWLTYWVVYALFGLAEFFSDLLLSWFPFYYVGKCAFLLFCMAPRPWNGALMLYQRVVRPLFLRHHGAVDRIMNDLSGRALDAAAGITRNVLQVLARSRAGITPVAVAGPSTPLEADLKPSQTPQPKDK
# UniProt P60059, sequence (P60059 whole entry, looked up): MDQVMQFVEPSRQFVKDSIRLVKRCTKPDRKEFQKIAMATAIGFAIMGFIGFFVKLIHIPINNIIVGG
# UniProt P38159, sequence (P38159 whole entry, looked up): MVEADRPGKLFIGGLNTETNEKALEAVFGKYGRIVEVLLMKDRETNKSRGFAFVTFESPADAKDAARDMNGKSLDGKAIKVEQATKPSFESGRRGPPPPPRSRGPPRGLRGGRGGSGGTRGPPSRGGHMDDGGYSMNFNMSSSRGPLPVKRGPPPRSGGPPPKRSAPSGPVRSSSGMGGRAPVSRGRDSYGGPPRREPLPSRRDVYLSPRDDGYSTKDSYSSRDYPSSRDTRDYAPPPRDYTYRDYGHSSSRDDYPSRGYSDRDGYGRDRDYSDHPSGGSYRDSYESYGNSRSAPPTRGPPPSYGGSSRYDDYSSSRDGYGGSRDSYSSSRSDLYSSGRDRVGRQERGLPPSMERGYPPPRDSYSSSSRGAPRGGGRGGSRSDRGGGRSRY
# UniProt Q00765, sequence (Q00765 whole entry, looked up): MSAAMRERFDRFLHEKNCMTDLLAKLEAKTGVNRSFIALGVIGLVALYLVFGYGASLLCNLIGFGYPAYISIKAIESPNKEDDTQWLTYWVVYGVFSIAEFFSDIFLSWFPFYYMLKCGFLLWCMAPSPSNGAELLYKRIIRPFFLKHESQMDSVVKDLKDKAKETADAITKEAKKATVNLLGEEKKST
row,Target,log2 fold change
1,RXRB isoform 3 (UniProt P28702),-0.214 (inactive)
2,RMC1 (UniProt Q96DM3),-0.013 (inactive)
3,RAC2 (UniProt P15153),-0.116 (inactive)
4,RNF113A (UniProt O15541),0.047 (inactive)
5,"RAPGEF2, A0A2R8YGD3",-0.043 (inactive)
6,REEP6 (UniProt Q96HR9),0.038 (inactive)
7,RBBP7 (UniProt Q16576),-0.029 (inactive)
8,RIOK1 (UniProt Q9BRS2),-0.026 (inactive)
9,RECQL5 (UniProt O94762),-0.081 (inactive)
10,RABEPK (UniProt Q7Z6M1),-0.032 (inactive)
11,RPL37A (UniProt P61513),-0.009 (inactive)
12,RAB1B (UniProt Q9H0U4),-0.015 (inactive)
13,RBM23 isoform 2 (UniProt Q86U06),-0.118 (inactive)
14,RNF170 (UniProt Q96K19),-0.097 (inactive)
15,RNF123 (UniProt Q5XPI4),-0.019 (inactive)
16,SEC61G (UniProt P60059),0.269 (inactive)

row,Target,log2 fold change
1,RLIM (UniProt Q9NVW2),0.049 (inactive)
2,RBMX (UniProt P38159),0.089 (inactive)
3,QRSL1 (UniProt Q9H0R6),-0.005 (inactive)
4,SCML2 (UniProt Q9UQR0),-0.036 (inactive)
5,RPS6KA1 (UniProt Q15418),-0.073 (inactive)
6,REEP5 (UniProt Q00765),0.007 (inactive)
7,RAB6D (UniProt Q53S08),-0.045 (inactive)
8,RAB27A (UniProt P51159),0.052 (inactive)
9,SCAF1 (UniProt Q9H7N4),0.112 (inactive)
10,RARS (UniProt P54136),-0.014 (inactive)
11,ROCK1 (UniProt Q13464),0.019 (inactive)
12,RAD50 isoform 2 (UniProt Q92878),-0.002 (inactive)
13,RANBP2 (UniProt P49792),-0.019 (inactive)
14,RPS6KA3 (UniProt P51812),-0.049 (inactive)
15,RPS29 (UniProt P62273),0.047 (inactive)
16,SESN2 (UniProt P58004),-0.074 (inactive)

# Compound: CC1=C(SC2=C1C(=N[C@H](C3=NN=C(N32)C)CC(=O)N)C4=CC=C(C=C4)Cl)C
# Assay: as above
# In short: as §1
row,Target,log2 fold change
1,RXRB isoform 3 (UniProt P28702),-0.018 (inactive)
2,RMC1 (UniProt Q96DM3),0.018 (inactive)
3,RAC2 (UniProt P15153),0.043 (inactive)
4,RNF113A (UniProt O15541),-0.022 (inactive)
5,"RAPGEF2, A0A2R8YGD3",0.021 (inactive)
6,REEP6 (UniProt Q96HR9),-0.081 (inactive)
7,RBBP7 (UniProt Q16576),0.013 (inactive)
8,RIOK1 (UniProt Q9BRS2),-0.031 (inactive)
9,RECQL5 (UniProt O94762),0.014 (inactive)
10,RABEPK (UniProt Q7Z6M1),0.054 (inactive)
11,RPL37A (UniProt P61513),0 (inactive)
12,RAB1B (UniProt Q9H0U4),0.021 (inactive)
13,RBM23 isoform 2 (UniProt Q86U06),-0.084 (inactive)
14,RNF170 (UniProt Q96K19),-0.115 (inactive)
15,RNF123 (UniProt Q5XPI4),-0.024 (inactive)
16,SEC61G (UniProt P60059),-0.063 (inactive)

row,Target,log2 fold change
1,RLIM (UniProt Q9NVW2),0.135 (inactive)
2,RBMX (UniProt P38159),-0.01 (inactive)
3,QRSL1 (UniProt Q9H0R6),-0.056 (inactive)
4,SCML2 (UniProt Q9UQR0),0.062 (inactive)
5,RPS6KA1 (UniProt Q15418),-0.064 (inactive)
6,REEP5 (UniProt Q00765),0.009 (inactive)
7,RAB6D (UniProt Q53S08),0.01 (inactive)
8,RAB27A (UniProt P51159),0.028 (inactive)
9,SCAF1 (UniProt Q9H7N4),-0.492 (active)
10,RARS (UniProt P54136),0.038 (inactive)
11,ROCK1 (UniProt Q13464),0.027 (inactive)
12,RAD50 isoform 2 (UniProt Q92878),-0.031 (inactive)
13,RANBP2 (UniProt P49792),-0.009 (inactive)
14,RPS6KA3 (UniProt P51812),-0.031 (inactive)
15,RPS29 (UniProt P62273),-0.055 (inactive)
16,SESN2 (UniProt P58004),0.01 (inactive)

# Compound: CC1=C2C(=CC=C1)N=C(N(C2=O)C3=CC=CC=C3C)CN4C=NC5=C(N=CN=C54)N
# Assay: as above
# In short: as §1
row,Target,log2 fold change
1,RXRB isoform 3 (UniProt P28702),-0.151 (inactive)
2,RMC1 (UniProt Q96DM3),-0.052 (inactive)
3,RAC2 (UniProt P15153),-0.032 (inactive)
4,RNF113A (UniProt O15541),-0.018 (inactive)
5,"RAPGEF2, A0A2R8YGD3",-0.046 (inactive)
6,REEP6 (UniProt Q96HR9),0.005 (inactive)
7,RBBP7 (UniProt Q16576),0.009 (inactive)
8,RIOK1 (UniProt Q9BRS2),-0.003 (inactive)
9,RECQL5 (UniProt O94762),0.011 (inactive)
10,RABEPK (UniProt Q7Z6M1),0.026 (inactive)
11,RPL37A (UniProt P61513),-0.031 (inactive)
12,RAB1B (UniProt Q9H0U4),0.056 (inactive)
13,RBM23 isoform 2 (UniProt Q86U06),0.06 (inactive)
14,RNF170 (UniProt Q96K19),0.149 (inactive)
15,RNF123 (UniProt Q5XPI4),0.019 (inactive)
16,SEC61G (UniProt P60059),-0.016 (inactive)

row,Target,log2 fold change
1,RBMX (UniProt P38159),-0.004 (inactive)
2,QRSL1 (UniProt Q9H0R6),-0.101 (inactive)
3,SCML2 (UniProt Q9UQR0),-0.055 (inactive)
4,RPS6KA1 (UniProt Q15418),-0.045 (inactive)
5,REEP5 (UniProt Q00765),0.028 (inactive)
6,RAB6D (UniProt Q53S08),0.034 (inactive)
7,RAB27A (UniProt P51159),-0.007 (inactive)
8,SCAF1 (UniProt Q9H7N4),0.002 (inactive)
9,RARS (UniProt P54136),0.024 (inactive)
10,ROCK1 (UniProt Q13464),0.023 (inactive)
11,RAD50 isoform 2 (UniProt Q92878),0.004 (inactive)
12,RANBP2 (UniProt P49792),0.002 (inactive)
13,RPS6KA3 (UniProt P51812),-0.008 (inactive)
14,RPS29 (UniProt P62273),-0.071 (inactive)
15,SESN2 (UniProt P58004),-0.025 (inactive)
